Rows were chosen to be rich in hits. Some 11% of all compounds tested hit in one or more screens of this group.
USP28 inh: blocks human USP28 ubiquitin-rhodamine cleavage. Q96RU2. purified USP28, Ub-rhodamine cleavage fluorescence, 30 min. inhibition, % at 25 µM. 47,000 tested, 3% active
USP17 inh: inhibitors of human USP17 deubiquitinase; 47,000 tested, 6.5% active; A8MUK1; inhibition, % at 50 µM; purified USP17, Ub-rhodamine cleavage fluorescence, 3 h
USP30 inh: inhibitors of human USP30 deubiquitinase; Q70CQ3; purified USP30, Ub-rhodamine cleavage fluorescence; inhibition, % at 25 µM; 47,000 tested, 5.3% active
OTUD3 inh: blocks human OTUD3 ubiquitin-rhodamine cleavage. Q5T2D3. purified OTUD3, Ub-rhodamine fluorescence, 2 h. inhibition, % at 25 µM. 47,000 tested, 0.7% active. AID 1645858
Target sequence (Q5T2D3 whole entry, looked up): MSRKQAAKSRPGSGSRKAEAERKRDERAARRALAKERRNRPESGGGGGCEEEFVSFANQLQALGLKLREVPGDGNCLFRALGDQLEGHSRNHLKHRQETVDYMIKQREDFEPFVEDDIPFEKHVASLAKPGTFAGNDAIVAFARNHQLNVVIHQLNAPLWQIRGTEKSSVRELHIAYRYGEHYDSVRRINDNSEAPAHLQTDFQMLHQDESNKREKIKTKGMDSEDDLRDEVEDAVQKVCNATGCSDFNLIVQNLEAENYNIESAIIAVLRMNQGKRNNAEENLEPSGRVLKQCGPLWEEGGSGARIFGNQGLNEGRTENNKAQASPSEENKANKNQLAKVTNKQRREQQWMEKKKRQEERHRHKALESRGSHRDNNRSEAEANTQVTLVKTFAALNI
The depositor's hits bear a star; i = inactive; . = not tested or not shown. Rule as the data show it: active = inhibition above about 30%; inactive = the rest.

SMILES | USP28 inh | USP17 inh | USP30 inh | OTUD3 inh
O=C(Cn1nc2ccc(C(=O)NCc3ccccc3)cn2c1=O)Nc1ccc2c(c1)OCO2 | 8 | 52* | -22 | 3
COc1ccc(CNc2ccc(-c3ccccc3)nn2)cc1 | 11 | 37* | 18 | 0
CCOC(=O)c1cccc(NC(=O)c2c(N3CCCC3=O)c3cc(F)ccc3n2C)c1 | 14 | 0 | 5 | 8
Cc1noc(-c2ccc(N3CCCC(C(=O)Nc4cccc(F)c4C)C3)nc2)n1 (stereo not drawn) | 0 | 18 | -12 | 1
COc1ccc(N2CCN(C3=NC(CC(=O)Nc4ccccc4)C(=O)N3)CC2)cc1 (stereo not drawn) | 15 | 36* | 25 | 16
Cc1cc(-c2cncnc2C2CCN(C(=O)CCc3ccco3)CC2)on1 | 7 | -1 | -15 | 0
CCN1CCN(c2ccc(NC(=O)c3ccc(OC)cc3)cn2)C1=O | 45* | 22 | 9 | 9
COc1cccc(C2c3[nH]c4ccccc4c3C[C@@H]3C(=O)N(CC(O)c4ccccc4)CC(=O)N23)c1 (stereo partly drawn) | 40* | 45* | -40 | -21
COc1ccc(C2=NC3(CCN(Cc4ccccc4Cl)CC3)NC2=O)cc1 | 6 | -1 | 18 | 6
Cc1cnc(C(=O)Nc2cccc(S(=O)(=O)N(C)C)c2)cn1 | -9 | -10 | -16 | 0
CCOc1ccc(NC(=O)Cn2cnc(S(=O)(=O)N3CCc4ccccc43)c2)cc1 | 48* | 80* | 11 | 12
Cc1cc(C)c2cc(CN(CCc3ccccc3)C(=O)Nc3ccccc3)c(=O)[nH]c2c1 | -7 | 62* | -36 | -6
Cc1cc(OCC(=O)Nc2ccccc2C)nc(N2CCCCCC2)n1 | 21 | 28 | 36* | 22
CNc1nccnc1C1CN(C(=O)c2ccc(OC)c(F)c2)CCO1 (stereo not drawn) | -1 | -2 | 3 | 1
CC1CCN(C(=O)C2CCN(c3cc(N4CCCCC4)ncn3)CC2)CC1 | 0 | -13 | -4 | 1
CNc1cc(C2CCCN2C(=O)C(C)(C)n2cncn2)nc(C)n1 (stereo not drawn) | -4 | 0 | -4 | -3
O=C(CSc1ccc2nnc(CCNS(=O)(=O)c3ccccc3)n2n1)c1ccccc1 | -10 | -6 | -8 | -10
Cc1ncc(CO)c2cc(C(=O)Nc3ccc(Cl)cc3)c(=Nc3cccc(F)c3)oc12 | -10 | -9 | -14 | -4
CCc1ccc(NC(=O)Cc2nnc(-c3ccc4ncccc4c3)o2)cc1 | 21 | 63* | 43* | 15
O=C(Nc1cccc(-c2nc3cnccc3o2)c1)c1cccc(F)c1 | . | 76* | . | 0
COc1ccc(Cl)cc1NC(=O)Cn1c(=O)n(CCC(=O)N2CCc3ccccc3C2)c(=O)c2ccccc21 | 5 | 25 | 36* | 16
COc1ccccc1Cn1c(SCC(N)=O)nc2nccnc2c1=O | 9 | -5 | 13 | 7
O=C(COC(=O)C1CCCN1C(=O)C12CC3CC(CC(C3)C1)C2)c1ccc(Cl)cc1 (stereo not drawn) | 7 | 8 | 51* | 14
COc1ccc(NC(=O)Cn2c(=O)n(CCCC(=O)NC3CCCC3)c(=O)c3cc(Cl)ccc32)c(OC)c1 | 0 | 22 | 31* | 16
O=C1CC(C(=O)Nc2ccc(F)cc2)n2nc(SCc3ccccc3)nc2N1 (stereo not drawn) | 28 | 2 | 58* | 13
SMILES | USP28 inh | USP17 inh | USP30 inh | OTUD3 inh
COc1cccc(CNC(=O)CCC(=O)Nc2ccc3nc(N4CCCCC4)cc(C)c3c2)c1 | 0 | 0 | -30 | -13
Cc1sc(NC(=O)C2CCCCC2)nc1-c1ccccc1 | 15 | 0 | 8 | 6
O=C(CCCn1c(=O)[nH]c2cc(Cl)ccc2c1=O)N1CCc2ccccc2C1 | 5 | 55* | 26 | 13
COc1cc(C(=O)Nc2cccc(CCc3nc4ccc(C)cc4[nH]3)c2)cc(OC)c1OC | -12 | -22 | -20 | -15
O=C1C2=C(C(c3ccccc3)=NCCN2)C(c2cccc(F)c2)N1c1ccccc1 (stereo not drawn) | 4 | 0 | 32* | 6
COc1ccc(Cn2c(=O)[nH]c3cc(C(=O)N4CCC(Cc5ccccc5)CC4)ccc3c2=O)cc1 | 17 | 7 | 37* | 10
O=C(NC1CCCc2ccccc21)c1cc(Cl)ccn1 (stereo not drawn) | 7 | . | -14 | 14
CC(=O)N1CC(C(=O)NCc2ccc3c(c2)OCO3)C1 | 9 | 2 | 28 | 18
COc1ccc(NC(=O)Cn2c(=O)n(CCCCC(=O)NCc3ccco3)c(=O)c3ccccc32)cc1Cl | -4 | -18 | -6 | 6
O=C(NCc1ccccc1)c1cc2occc2c(Nc2ccc(F)cc2)n1 | -7 | 1 | -17 | -9
Cc1cccc(Nc2nc(C)cc(=O)n2CC(=O)Nc2ccccc2)c1 | 7 | 20 | 30* | 5
COc1ccc(-c2cn3cccnc3n2)cc1NC(=O)c1cccc(C)c1 | -5 | 13 | 0 | -5
O=S1(=O)CCN(Cc2ccccc2)c2c(F)nc(N3CCCCC3)c(F)c21 | -9 | 53* | -22 | -4
Cc1cccn2cc(CSc3nc4ccccc4[nH]3)nc12 | 9 | -2 | -5 | 3
CC(=O)c1ccc(N2CCN(C(=O)c3sc(N4CCCC4=O)nc3C(C)C)CC2)cc1 | 0 | -4 | 13 | 1
Cn1c(=O)c2cc(C(=O)Nc3ccc(F)cc3)cnc2n(C)c1=O | 1 | 53* | 5 | 9
Cc1ccc(NC(=O)c2ccc3nn(CC(=O)Nc4ccc(F)cc4F)c(=O)n3c2)cc1 | -25 | 68* | 10 | 15
COc1ccc(C(C)NC(=O)c2cnc(-c3ccccc3)nc2-c2ccncc2)cc1 (stereo not drawn) | -126 | 40* | i | -185
CCCSc1nc(N)c2c3c(sc2n1)COC(C)(C)C3 | -11 | 47* | -13 | -5
COc1ccc(C(=O)NCc2noc(C3CCCCC3)n2)cc1C#N | 42* | -14 | -3 | 0
CC1=C(c2ccc(F)cc2)S(=O)(=O)NC1=NCC(=O)Nc1ccc(F)cc1 | -1 | 0 | 52* | 1
CCOC(=O)c1cc(C#N)c(NCc2ccccc2OC)nc1-c1ccccc1 | -1 | -2 | -7 | 4
Cc1ccccc1Cn1cc(S(=O)(=O)N2CCCCCC2)ccc1=O | 10 | 21 | 37* | 15
O=[N+]([O-])c1ccc2nc(/C=C/c3cc4ccccc4nc3N3CCOCC3)sc2c1 | -30 | 3 | -85 | -25
COc1ccccc1CNC(=O)c1[nH]cnc1C(=O)NCCc1c[nH]c2ccccc12 | 0 | -16 | -1 | 2
COC(=O)c1cc(O)cc(OC)c1C(=O)c1c(O)c(Cl)c(C)c(Cl)c1O | 15 | 18 | 10 | 5
O=C1c2ccccc2-c2nnc(-c3ccncc3)cc21 | 13 | 47* | 34* | 16
COc1ccc(OC)c(CCNC(=O)CCc2c(C)nc3c(c(C)nn3-c3ccc(C)c(C)c3)c2C)c1 | 2 | 7 | 0 | 8
CCNC(=O)c1cn(-c2ccc(S(=O)(=O)N3CCCC(C)C3)cn2)cn1 (stereo not drawn) | . | 44* | . | 0
